A selection: hits, their analogues and other compounds. The true share with any hit is near 19%.
TDP1 cell noCPT – qHTS for Inhibitors of human tyrosyl-DNA phosphodiesterase 1 (TDP1): qHTS in cells in absence of CPT; Potency, µM (titrated, usually from 46.2 µM), for the others: at the highest dose activity change, negative = growth inhibition, most hits filed as inhibitors; DT40 Tdp1-/- hTDP1 cells, no CPT, ATP luminescence, 48 h; 420,000 tested, 15% active; further: potency means the concentration at half of the fitted maximal effect; nearly all actives have a fitted effect of over 55% in size
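No-CPT arm: Tdp1-/-;hTDP1 DT40 cells (400/well) plus compounds, incubated ≥48 hr at 37 °C. Readout CellTiter-Glo luminescence.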
HT1080NT lethal – kills 2HG-producing HT-1080-NT fibrosarcoma cells; HT-1080-NT fibrosarcoma viability, CellTiter-Glo ATP luminescence, 48 h; Potency, µM (top dose mostly 46.1 µM), inactives show top-dose activity, negative = less viability, actives largely listed as cytotoxic; 360,000 tested, 1.6% active; AID 686970;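 further: NT is the 2HG producing partner of a matched IDH1 knockdown line; potency means the concentration at half of the fitted maximal effect; 0% = DMSO-treated cells and -100% = media-only wells without cells; nearly all actives have a fitted effect of over 55% in size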
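Viability by CellTiter-Glo luminescence after 48 h compound exposure at 37C of HT-1080-NT cells (750/well, RPMI, 5% FBS). % activity scaled between DMSO wells and medium-only wells, then curve-fitted and categorized by curve class.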
TDP1 cell CPT – DT40-hTDP1 cell growth loss with CPT | chicken DT40 Tdp1-/-;hTDP1 cells + 20 nM CPT, ATP luminescence, 48 h | Potency, µM (series often up to 46.2 µM), for the others: top-dose activity change, negative = growth inhibition, usual class: inhibitors | 420,000 tested, 12% active; further: potency means the concentration at half of the fitted maximal effect; nearly all actives have a fitted effect of over 55% in size
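Chicken DT40 Tdp1-/- cells stably complemented with human TDP1 were seeded at 400 cells/well in medium containing 20 nM camptothecin, exposed to pin-transferred compounds, and grown at 37 °C for at least 48 hr. Viability was read as ATP luminescence.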
HT1080 IDH1KD tx – toxicity to HT-1080 IDH1 knockdown cells (counter line) | 360,000 tested, 2% active | Potency, µM (titrated, usually from 46.1 µM), for inactives: top-dose activity, negative = toxicity, actives largely listed as cytotoxic | HT-1080 IDH1 knockdown viability, ATP luminescence, 48 h;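 further: potency means the concentration at half of the fitted maximal effect; 0% = DMSO wells and -100% = cell-free medium wells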
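Luminescent ATP read-out (CellTiter-Glo, 10 min at room temperature) after 48 h compound exposure at 37 °C gave viability of IDH1-knockdown HT-1080 cells. Activity was normalised to DMSO and cell-free wells, then fitted as concentration-response curves.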
IL-1B inflam inh – inflammasome signaling inhibition, IL-1 beta readout; 360,000 tested, 4.7% active; THP-1 LPS/ATP IL-1B secretion, AlphaLISA, 16 h; active compounds read low; AID 743279; activity change, % at 57.5 µM; in the data active means activity change below about -50%; inconclusive means mostly about -30% to -49%
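Secreted IL-1B measured by AlphaLISA bead assay after 16 h compound exposure of THP-1 cells; compounds (final up to 57.5 uM) added 1 h before LPS (250 ng/mL) and ATP (1.25 mM) stimulation; lower signal means less secretion.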
* hit, by the source's call. Unless noted, the call rests on the fitted dose curve; in most records, active means well fitted curve in the direction sought with a large enough effect; inconclusive means small, poorly fitted or top-dose-only effect, or another doubt; inactive means no such curve, though single readings can be large; an effect the other way counts as inactive or inconclusive. Unless noted, on the % scale 0 is the no-effect control and ±100 the full control effect.

COc1ccc(S(=O)(=O)N2CCC(c3ccncc3)CC2)cc1OC was read as TDP1 cell noCPT inconclusive and TDP1 cell CPT -26.9%.
For CCOC(=O)N1CCN(Cc2nc3cc(NC(=O)c4cccs4)ccc3n2CC)CC1 the results were TDP1 cell noCPT 25.9µM*, HT1080NT lethal inconclusive, TDP1 cell CPT 23.1µM*, HT1080 IDH1KD tx inconclusive and IL-1B inflam inh inconclusive.
Screening CN1CCN(S(=O)(=O)c2cccc(C(=O)N(Cc3ccccc3)c3ccccc3)c2)CC1 returned TDP1 cell noCPT inconclusive, HT1080NT lethal 0.9%, TDP1 cell CPT inconclusive, HT1080 IDH1KD tx 0.9% and IL-1B inflam inh 4.0.
`CCn1nc(C(=O)OCC(=O)Nc2nc(-c3ccc(OC)cc3)cs2)c2ccccc2c1=O` gave TDP1 cell noCPT inconclusive, HT1080NT lethal -2.0%, TDP1 cell CPT inconclusive, HT1080 IDH1KD tx -14.1% and IL-1B inflam inh -5.9.
For COc1cccc(NC(=O)CSc2nnc3ccc(-c4ccccn4)nn23)c1 the results were TDP1 cell noCPT -17.3%, HT1080NT lethal -8.1%, TDP1 cell CPT -24.4%, HT1080 IDH1KD tx -3.3% and IL-1B inflam inh 23.0.
For C=C1C(=O)O[C@@H]2[C@H]3O[C@]3(C)CC/C=C(\C)CC[C@@H]12 the results were TDP1 cell noCPT 5.17µM*, HT1080NT lethal 9.2µM*, TDP1 cell CPT 4.61µM*, HT1080 IDH1KD tx 18.4µM* and IL-1B inflam inh -110.4*.
For CC(C)CC(N)c1csc(Nc2ccc(C(=O)N(C)Cc3ccccc3)cn2)n1 (configuration not stated) the results were TDP1 cell noCPT 5.8µM*, HT1080NT lethal 4.61µM*, TDP1 cell CPT 5.17µM*, HT1080 IDH1KD tx 5.8µM* and IL-1B inflam inh -13.6.
Screening CCn1c(-c2cccnc2)nc2cc(NC(=O)COC)cc(C(=O)N3CC[C@@H]4CCCC[C@H]4C3)c21 returned TDP1 cell noCPT -29.5% and TDP1 cell CPT 10.2%.
Screening Cn1ccc2c(N3c4ccccc4CCc4ccccc43)cc3c(c21)C1CCC3C1 (configuration not stated) returned TDP1 cell noCPT 5.17µM*, HT1080NT lethal inconclusive, TDP1 cell CPT 2.31µM*, HT1080 IDH1KD tx inconclusive and IL-1B inflam inh -16.3.
`COc1ccccc1NS(=O)(=O)c1ccc(N2CCOCC2)c(N)c1` gave TDP1 cell noCPT -29.8%, HT1080NT lethal -6.1%, TDP1 cell CPT -12.9%, HT1080 IDH1KD tx -4.1% and IL-1B inflam inh -2.5.
CCOC(=O)c1cnc2c(C)c(C)ccc2c1Nc1ccc(S(=O)(=O)Nc2ncccn2)cc1 was read as TDP1 cell noCPT -4.3%, HT1080NT lethal -0.3%, TDP1 cell CPT 2.8%, HT1080 IDH1KD tx -6.8% and IL-1B inflam inh -92.7*.
COc1ccc(N(CC(=O)NCCSc2ccccn2)S(=O)(=O)c2ccccc2)cc1Cl was read as TDP1 cell noCPT inconclusive, HT1080NT lethal -3.2%, TDP1 cell CPT 16.4µM*, HT1080 IDH1KD tx -12.4% and IL-1B inflam inh -7.1.
Screening CC(C)(C)c1ccc(S(=O)(=O)NC(=O)C2(C)CCN2C(=O)Cc2cccc3ccccc23)cc1 (configuration not stated) returned TDP1 cell noCPT 3.7%, HT1080NT lethal -5.3%, TDP1 cell CPT 5.3%, HT1080 IDH1KD tx -2.9% and IL-1B inflam inh 0.0.
For CC(c1ccon1)N(C)Cc1cn(C)nc1-c1cccc(Cl)c1 (configuration not stated) the results were TDP1 cell noCPT 16.4µM*, HT1080NT lethal 15.6%, TDP1 cell CPT inconclusive, HT1080 IDH1KD tx -5.4% and IL-1B inflam inh 25.5.
`CC(=O)N1c2ccc(S(=O)(=O)N3CCCC(C(=O)Nc4ccc(F)cc4)C3)cc2CC1C` (configuration not stated) gave TDP1 cell noCPT 23.1µM*, HT1080NT lethal -4.2%, TDP1 cell CPT inconclusive, HT1080 IDH1KD tx -14.6% and IL-1B inflam inh -5.0.
For CN(C(=O)Nc1cn(C)c(=O)c2ccccc12)c1ccccc1 the results were TDP1 cell noCPT -3.3% and TDP1 cell CPT -4.9%.
Screening Cc1sc2ncnc(N3CCC(C(=O)Nc4cc(Cl)ccc4Cl)CC3)c2c1C returned TDP1 cell noCPT inconclusive, HT1080NT lethal -15.0%, TDP1 cell CPT inconclusive, HT1080 IDH1KD tx -22.4% and IL-1B inflam inh -1.2.

Compound activity deposited in PubChem by National Center for Advancing Translational Sciences (NCATS).
